Reference: PubChem BioAssay AID1159580 (chemical genetic matrix, 2015)
Hit rate of the full screen: of about 5,500 compounds, about 2,000 (36%) were called active. About 18% were inconclusive and are not listed. Cut-off read from the data, not from the text of the source: active = normalized growth mostly below about 0.91 (no sharp cut-off); inconclusive = no clear call, values can overlap the other calls; inactive = mostly above about 0.92. Some of the results follow.

Test: chemical genetic growth profiling, strain panel (AID 1159580);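 note: tested at 20 µM; growth read once vehicle control cultures reached saturation at 30 °C; 1 = growth at the plate median or of vehicle wells; lower values mean less growth of the strain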
Settings: growth OD

Measured: normalized growth

O=C1[C@H](CCC(O)c2ccc(F)cc2)[C@@H](c2ccc(O)cc2)N1c1ccc(F)cc1 (some centres not stated)
inactive: S. cerevisiae deletion strains, locus YJR075W, strain HOC1, active compounds read low 0.986 | S. cerevisiae deletion strains, locus YKL009W, strain mrt4, active compounds read low 0.944 | S. cerevisiae deletion strains, locus YKL068W, active compounds read low 0.989 | S. cerevisiae deletion strains, locus YKL085W, strain MDH1 (second series), active compounds read low 0.983 | S. cerevisiae deletion strains, locus YKL085W, strain MDH1, active compounds read low 0.983 | S. cerevisiae deletion strains, locus YKL160W, strain elf1, active compounds read low 0.974 | S. cerevisiae deletion strains, locus YKL190W, strain CNB1, active compounds read low 0.995 | S. cerevisiae deletion strains, locus YKR001C, strain vps1, active compounds read low 0.968 | S. cerevisiae deletion strains, locus YKR026C, strain gcn3, active compounds read low 0.961 | S. cerevisiae deletion strains, locus YKR091W, strain srl3, active compounds read low 0.977 | S. cerevisiae deletion strains, locus YLL001W, strain dnm1, active compounds read low 0.937 | S. cerevisiae deletion strains, locus YLL026W, active compounds read low 0.977 | S. cerevisiae deletion strains, locus YLL041C, strain sdh2, active compounds read low 0.967 | S. cerevisiae deletion strains, locus YLR027C, strain aat2, active compounds read low 0.98 | S. cerevisiae deletion strains, locus YLR039C, strain RIC1, active compounds read low 0.995 | S. cerevisiae deletion strains, locus YLR058C, strain SHM2, active compounds read low 0.982 | S. cerevisiae deletion strains, locus YLR102C, strain apc9, active compounds read low 0.972 | S. cerevisiae deletion strains, locus YLR113W, strain HOG1, active compounds read low 1 | S. cerevisiae deletion strains, locus YLR221C, strain rsa3, active compounds read low 0.986 | S. cerevisiae deletion strains, locus YLR258W, strain gsy2, active compounds read low 0.972 | S. cerevisiae deletion strains, locus YLR262C, strain YPT6 (second series), active compounds read low 0.988 | S. cerevisiae deletion strains, locus YLR262C, strain YPT6, active compounds read low 0.978 | S. cerevisiae deletion strains, locus YLR268W, strain sec22, active compounds read low 0.96 | S. cerevisiae deletion strains, locus YLR320W, strain mms22, active compounds read low 0.975 | S. cerevisiae deletion strains, locus YLR330W, strain CHS5, active compounds read low 0.988 | S. cerevisiae deletion strains, locus YLR342W, strain FKS1 (second series), active compounds read low 1.01 | S. cerevisiae deletion strains, locus YLR342W, strain FKS1, active compounds read low 0.973 | S. cerevisiae deletion strains, locus YLR357W, strain rsc2, active compounds read low 0.978 | S. cerevisiae deletion strains, locus YLR370C, strain arc18, active compounds read low 0.967 | S. cerevisiae deletion strains, locus YLR371W, strain rom2, active compounds read low 0.971 | S. cerevisiae deletion strains, locus YLR384C, strain iki3, active compounds read low 0.976 | S. cerevisiae deletion strains, locus YLR418C, strain cdc73, active compounds read low 0.948 | S. cerevisiae deletion strains, locus YML016C, strain PPZ1, active compounds read low 0.989 | S. cerevisiae deletion strains, locus YML032C, strain rad52, active compounds read low 0.979 | S. cerevisiae deletion strains, locus YML120C, strain ndi1, active compounds read low 0.968 | S. cerevisiae deletion strains, locus YML124C, strain tub3, active compounds read low 0.977 | S. cerevisiae deletion strains, locus YMR058W, strain fet3, active compounds read low 0.977 | S. cerevisiae deletion strains, locus YMR078C, strain ctf18, active compounds read low 0.968 | S. cerevisiae deletion strains, locus YMR125W, strain sto1, active compounds read low 0.971 | S. cerevisiae deletion strains, locus YMR129W, active compounds read low 0.962 | S. cerevisiae deletion strains, locus YMR205C, strain PFK2, active compounds read low 0.944 | S. cerevisiae deletion strains, locus YMR223W, strain ubp8, active compounds read low 0.987 | S. cerevisiae deletion strains, locus YMR231W, strain pep5, active compounds read low 0.994 | S. cerevisiae deletion strains, locus YMR263W, strain SAP30, active compounds read low 0.997 | S. cerevisiae deletion strains, locus YMR307W, strain GAS1, active compounds read low 0.976 | S. cerevisiae deletion strains, locus YNL067W, strain RPL9B, active compounds read low 1 | S. cerevisiae deletion strains, locus YNL071W, strain lat1, active compounds read low 0.984 | S. cerevisiae deletion strains, locus YNL128W, strain TEP1, active compounds read low 0.994 | S. cerevisiae deletion strains, locus YNL153C, strain GIM3, active compounds read low 0.995 | S. cerevisiae deletion strains, locus YNL183C, strain NPR1, active compounds read low 0.961 | S. cerevisiae deletion strains, locus YNL209W, strain ssb2, active compounds read low 0.99 | S. cerevisiae deletion strains, locus YNL233W, strain BNI4, active compounds read low 0.984 | S. cerevisiae deletion strains, locus YNL248C, strain rpa49, active compounds read low 0.965 | S. cerevisiae deletion strains, locus YNL250W, strain rad50, active compounds read low 0.974 | S. cerevisiae deletion strains, locus YNL271C, strain bni1, active compounds read low 0.968 | S. cerevisiae deletion strains, locus YNL298W, strain CLA4, active compounds read low 0.961 | S. cerevisiae deletion strains, locus YNL307C, strain MCK1, active compounds read low 0.961 | S. cerevisiae deletion strains, locus YNL322C, strain KRE1 (second series), active compounds read low 0.971 | S. cerevisiae deletion strains, locus YNL322C, strain KRE1, active compounds read low 0.994 | S. cerevisiae deletion strains, locus YNR049C, strain mso1, active compounds read low 0.962 | S. cerevisiae deletion strains, locus YNR052C, strain pop2, active compounds read low 0.973 | S. cerevisiae deletion strains, locus YOL006C, strain TOP1, active compounds read low 0.908 | S. cerevisiae deletion strains, locus YOL012C, strain htz1 1.05 | S. cerevisiae deletion strains, locus YOL147C, strain pex11, active compounds read low 0.975 | S. cerevisiae deletion strains, locus YOR001W, strain rrp6, active compounds read low 0.967 | S. cerevisiae deletion strains, locus YOR061W, strain CKA2, active compounds read low 0.984 | S. cerevisiae deletion strains, locus YOR069W, strain VPS5, active compounds read low 0.987 | S. cerevisiae deletion strains, locus YOR070C, strain gyp1, active compounds read low 0.982 | S. cerevisiae deletion strains, locus YOR080W, strain dia2, active compounds read low 0.956 | S. cerevisiae deletion strains, locus YOR083W, strain WHI5, active compounds read low 0.967 | S. cerevisiae deletion strains, locus YOR106W, strain vam3, active compounds read low 0.918 | S. cerevisiae deletion strains, locus YOR136W, strain idh2, active compounds read low 0.979 | S. cerevisiae deletion strains, locus YOR144C, strain elg1, active compounds read low 0.968 | S. cerevisiae deletion strains, locus YOR184W, strain ser1, active compounds read low 0.972 | S. cerevisiae deletion strains, locus YOR231W, strain MKK1, active compounds read low 0.961 | S. cerevisiae deletion strains, locus YOR265W, strain rbl2, active compounds read low 0.976 | S. cerevisiae deletion strains, locus YOR270C, strain vph1, active compounds read low 0.801 | S. cerevisiae deletion strains, locus YOR290C, strain snf2, active compounds read low 0.987 | S. cerevisiae deletion strains, locus YOR316C, strain cot1, active compounds read low 0.966 | S. cerevisiae deletion strains, locus YPL051W, strain arl3, active compounds read low 0.991 | S. cerevisiae deletion strains, locus YPL055C, strain LGE1, active compounds read low 0.998 | S. cerevisiae deletion strains, locus YPL078C, strain atp4, active compounds read low 0.908 | S. cerevisiae deletion strains, locus YPL106C, strain sse1, active compounds read low 1 | S. cerevisiae deletion strains, locus YPL240C, strain hsp82, active compounds read low 0.994 | S. cerevisiae deletion strains, locus YPL241C, strain CIN2, active compounds read low 0.996 | S. cerevisiae deletion strains, locus YPL256C, strain CLN2, active compounds read low 0.97 | S. cerevisiae deletion strains, locus YPR119W, strain clb2, active compounds read low 0.984 | S. cerevisiae deletion strains, locus YPR141C, strain kar3, active compounds read low 0.956 | S. cerevisiae deletion strains, locus YPR163C, strain tif3, active compounds read low 0.962 | S. cerevisiae deletion strains, locus YPR167C, strain met16, active compounds read low 0.966 | S. cerevisiae deletion strains, strain wtn01, active compounds read low 0.971 | S. cerevisiae strains, strain wild type, active compounds read low 1.01
